Several values for one entry are separate records, joined by “and”; a condition that tells them apart may be missing. Identical values can stand only once. Results filed as inconclusive are left out. Entries that show only a call come without a potency. Activity calls are given as the source filed them. Calls come from the whole dose curve.
Test: qHTS assay to identify small molecule agonists or antagonists of the thyroid stimulating hormone receptor (TSHR) signaling pathway - wild type cell line counter screen (AID 1259384)
Conditions: HEK293 wild type, cAMP HTRF counter-screen; series mostly up to 92.4 µM
From the text: U.S. Tox21 Program National Center for Advancing Translational Sciences [NCATS] NIH Chemical Genomics Center [NCGC] U.S. Environmental Protection Agency [EPA] National Institutes of Environmental Health Sciences [NIEHS] National Toxicology Program [NTP] U.S. Food and Drug Administration [FDA] Tox21 Assay Overview: TSHR is the receptor for thyrotropin (thyroid stimulating hormone or TSH), a member of the glycoprotein hormone family. TSH is released by the anterior pituitary gland and is the main regulator of thyroid gland growth and development. Upon binding circulating thyrotropin, a G-protein signal cascade activates adenylyl cyclase and […] cAMP concentration is increased. cAMP is a key second messenger involved extensively in cellular signal transduction pathways associated with the majority of G-protein coupled receptors (GPCRs). The activation of these GPCRs by neurotransmitters, lipids, nucleotides, peptides and hormones results in the activation or the inhibition of plasma membrane-bound adenylate cyclase through heterotrimeric G-proteins. A cell-based TSHR-Hek293 assay can be used to identify TSHR agonists. To eliminate the false positive compounds identified from screening a cell-based TSHR-Hek293 cell line, cAMP assay in a wild type Hek293 cells was used as a counter screening.
Tox21 Assay Protocol Summary: Hek293 cells (wild type) were dispensed at 800 cells/4 uL/well in 1536-well white plates using a Multidrop dispenser. After the assay plates were incubated at a 37 C/5% CO2 incubator for 18 hrs, 23 nL of compounds dissolved in DMSO, positive controls or DMSO only was transferred to the assay plate by a pin tool, followed by 1 ul medium containing Ro20-1724. After 30 min of incubation at room temperature, 2.5 ul/well of cAMP-d2 and 2.5 ul/well of anti-cAMP-cryptate were added respectively into the assay plates using a Flying Reagent Dispenser. The plates were incubated at room temperature for 1 hr. The fluorescence intensity in the plates was measured using an Envision plate reader. Each test compound was measured at 15 concentrations and in triplicates.
With C=CC(=O)OCCCC the Potency was “inactive”. With COCCOCCOCCO the Potency was “inactive”. For Nc1ccc2c(O)cc(S(=O)(=O)O)cc2c1, the Potency was “inactive”. In the case of C[C@]12CC[C@@H]3c4ccc(O)cc4CC[C@H]3[C@@H]1CC[C@H]2O, the Potency is reported as “inactive”. For CCCCCC1C(=O)CCC1CC(=O)OC (stereo not given), the Potency was “inactive”. In the case of OC[C@H]1O[C@@H]2O[C@H]3[C@H](O)[C@@H](O)[C@@H](O[C@H]4[C@H](O)[C@@H](O)[C@@H](O[C@H]5[C@H](O)[C@@H](O)[C@@H](O[C@H]6[C@H](O)[C@@H](O)[C@@H](O[C@H]7[C@H](O)[C@@H](O)[C@@H](O[C@H]1[C@H](O)[C@H]2O)O[C@@H]7CO)O[C@@H]6CO)O[C@@H]5CO)O[C@@H]4CO)O[C@@H]3CO, the Potency is reported as “inactive”. In the case of CC(=O)Oc1ccc(C(c2ccc(OC(C)=O)cc2)c2ccccn2)cc1, the Potency is reported as “inactive”. For O=C(O)CCCCCCCCCCCC(=O)O, the Potency was “inactive”. For COC(=O)c1ccc(C)cc1, the Potency was “inactive”. In the case of O=C(CCCN1CCC(O)(c2ccc(Cl)cc2)CC1)c1ccc(F)cc1, the Potency is reported as “inactive”. With C[C@]12C=CC(=O)C=C1CC[C@H]1[C@@H]3C[C@@H](O)[C@](O)(C(=O)CO)[C@@]3(C)C[C@H](O)[C@@]12F the Potency was “inactive”. For CN(C)CCCN1c2ccccc2Sc2ccc(Cl)cc21, the Potency was “inactive”. For c1ccc2c(c1)ccc1cc3c(ccc4ccccc43)cc12, the Potency was “inactive”. In the case of CC/C(=C(/CC)c1ccc(O)cc1)c1ccc(O)cc1, the Potency is reported as “inactive”. With Cc1ccc(/C(=C\CN2CCCC2)c2ccccn2)cc1 the Potency was “inactive”. In the case of CC(C)=CCO, the Potency is reported as “inactive”. With OCCNCCO the Potency was “inactive”. For C1CN(SSN2CCOCC2)CCO1, the Potency was “inactive”. For CCC/C=C/C=O, the Potency was “inactive”. For CC1(C)OC(=O)NC1=O, the Potency was “inactive”. With O=C1CCc2ccccc2O1 the Potency was “inactive”. In the case of CCCOCCO, the Potency is reported as “inactive”. In the case of NCCS(=O)(=O)O, the Potency is reported as “inactive”. In the case of CC(=O)Oc1c(C)c(C)c2c(c1C)CC[C@@](C)(CCC[C@H](C)CCC[C@H](C)CCCC(C)C)O2, the Potency is reported as “inactive”. In the case of CC(C)(Oc1ccc(Cl)cc1)C(=O)O, the Potency is reported as “inactive”. In the case of C/C=C/C(=O)N(CC)c1ccccc1C, the Potency is reported as “inactive”. For COC(=O)C(C)Oc1ccc(Oc2ncc(C(F)(F)F)cc2Cl)cc1 (stereo not given), the Potency was “inactive”. For COc1ccc(C(=O)c2ccccc2O)c(O)c1, the Potency was “inactive”. For Cc1ccc(S(=O)(=O)NCl)cc1, the Potency was “inactive”. For CCCCCCOCCOCCO, the Potency was “inactive”. For C[C@]12CC[C@@H]3c4ccc(O)cc4CC[C@H]3[C@@H]1CC[C@@H]2O, the Potency was “inactive”. In the case of O=C(O)c1cc(=O)[nH]c(=O)[nH]1, the Potency is reported as “inactive”. In the case of Oc1ccc(C(c2ccc(O)cc2)C(Cl)(Cl)Cl)cc1, the Potency is reported as “inactive”. With CCCCCCCC/C=C\CCCCCCCC(=O)O the Potency was “inactive”. With CC/C=C\C/C=C\C/C=C\CCCCCCCC(=O)O the Potency was “inactive”. In the case of C=C[Si](OCCOC)(OCCOC)OCCOC, the Potency is reported as “inactive”. For C=C[C@@]1(C)CC(=O)[C@]2(O)[C@@]3(C)[C@@H](O)CCC(C)(C)[C@@H]3[C@H](O)[C@H](OC(C)=O)[C@@]2(C)O1, the Potency was 63.6 nM (active) and 256 nM (active). For CC1(C)C(C=C(Cl)Cl)C1C(=O)OCc1cccc(Oc2ccccc2)c1 (stereo not given), the Potency was “inactive”. With CCC(Cc1c(I)cc(I)c(N)c1I)C(=O)O (stereo not given) the Potency was “inactive”. With [O-]/[N+](=N\O)c1ccccc1 the Potency was “inactive”.

Reference: PubChem BioAssay (Tox21)
Potency is the fitted concentration of half-maximal effect.
